Screens: PubChem, National Center for Advancing Translational Sciences (NCATS)
In the library only some 19% were active in any assay of this set; here they are far more common.
IL-1B inflam inh – inhibitors of inflammasome signaling (IL-1 beta secretion) | THP-1 LPS/ATP IL-1B secretion, AlphaLISA, 16 h; active compounds read low | activity change, % at 57.5 µM | 360,000 tested, 4.7% active | AID 743279; in the data active = activity change below about -50%; inconclusive = mostly about -30% to -49%
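Secreted IL-1B measured by AlphaLISA bead assay after 16 h compound exposure of THP-1 cells; compounds (final up to 57.5 uM) added 1 h before LPS (250 ng/mL) and ATP (1.25 mM) stimulation; lower signal means less secretion.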
DT40 TDP1 no CPT – qHTS for Inhibitors of human tyrosyl-DNA phosphodiesterase 1 (TDP1): qHTS in cells in absence of CPT; DT40 Tdp1-/- hTDP1 cells, no CPT, ATP luminescence, 48 h; Potency, µM (titrated, usually from 46.2 µM), for inactives: top-dose activity change, negative = growth inhibition, actives largely listed as inhibitors; 420,000 tested, 15% active; note: potency is the fitted concentration of half-maximal effect; nearly all actives have a fitted effect of over 55% in size
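Growth of hTDP1-complemented DT40 Tdp1-knockout cells is measured by ATP luminescence after at least 48 hr compound exposure at 37 °C, with DMSO substituting for the 20 nM CPT used in the parallel screen.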
HT1080NT lethal – kills 2HG-producing HT-1080-NT fibrosarcoma cells | 360,000 tested, 1.6% active | Potency, µM (series often up to 46.1 µM), for inactives: at the highest dose activity, negative = less viability, actives largely listed as cytotoxic | AID 686970 | HT-1080-NT fibrosarcoma viability, CellTiter-Glo ATP luminescence, 48 h;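 note: NT is the 2HG producing partner of a matched IDH1 knockdown line; potency is the fitted concentration of half-maximal effect; 0% = DMSO-treated cells and -100% = media-only wells without cells; nearly all actives have a fitted effect of over 55% in size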
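HT-1080-NT; 750 cells/well; 5% FBS RPMI; 48 h compound, 37 degrees C; CellTiter-Glo luminescence; curve fitting and curve-class assignment.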
HT1080 IDH1KD tx – kills HT-1080 cells with IDH1 knockdown. Potency, µM (top dose mostly 46.1 µM), for inactives: at the highest dose activity, negative = toxicity, usual class: cytotoxic. HT-1080 IDH1 knockdown viability, ATP luminescence, 48 h. 360,000 tested, 2% active;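 note: potency is the fitted concentration of half-maximal effect; 0% = DMSO wells and -100% = cell-free medium wells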
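Assay cells: HT-1080 with IDH1 knockdown, 750 per well, RPMI/5% FBS. Exposure: 48 h at 37 °C following 2 h pre-incubation. Read: CellTiter-Glo luminescence; fitted concentration-response, curve class assigned.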
TDP1 cell CPT – growth inhibition of DT40 Tdp1-/-;hTDP1 cells with camptothecin (screen for TDP1 inhibitors). chicken DT40 Tdp1-/-;hTDP1 cells + 20 nM CPT, ATP luminescence, 48 h. Potency, µM (top dose mostly 46.2 µM), inactives show at the highest dose activity change, negative = growth inhibition, actives largely listed as inhibitors. 420,000 tested, 12% active; note: potency is the fitted concentration of half-maximal effect; nearly all actives have a fitted effect of over 55% in size
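Chicken DT40 Tdp1-/- cells complemented with human TDP1, 400 cells/well, exposed to compounds plus 20 nM camptothecin for at least 48 h at 37 C; viability read as ATP content by CellTiter-Glo luminescence.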
Numbers without * were called inactive; ? = inconclusive; / = not tested or not shown; [ ] = remark or other dose. Unless noted, calls come from the whole dose curve; as a rule, active = well fitted curve in the direction sought with a large enough effect; inconclusive = small, poorly fitted or top-dose-only effect, or another doubt; inactive = no such curve, though single readings can be large; an effect the other way counts as inactive or inconclusive. Unless noted, % is set by controls: 0 for no effect and ±100 for the full control effect.

SMILES	IL-1B inflam inh	DT40 TDP1 no CPT	HT1080NT lethal	HT1080 IDH1KD tx	TDP1 cell CPT
Cc1cccc(C)c1N(CC(=O)N/N=C/c1cc(Br)c(C)o1)S(C)(=O)=O	-21.4	-18.7%	1.2%	2.6%	-10.9%
O=C(COC(=O)CCc1ccccc1)NNC(=O)c1ccccc1	7.2	-11.1%	4.3%	4.8%	-2.3%
c1ccc(OCCNc2ccn3nc(-c4ccc(OCCN5CCOCC5)cc4)cc3n2)cc1	-11.0	16.4µM*	?	?	9.2µM*
O=c1c(S(=O)(=O)c2cccc(Cl)c2)cn(Cc2ccccc2)c2cc(N3CCOCC3)c(F)cc12	/	-25.9%	/	/	?
O=C(Nc1ccc(N2CCOCC2)c(Cl)c1)C1CCCCC1	-21.9	16.4µM*	0.2%	4.1%	20.6µM*
O=C(/C(C=Nc1ccc(Br)cc1)=C(/O)c1ccco1)C(F)(F)F	-8.5	-12.8%	-11.2%	-26.4%	-6.0%
COc1ccc2[nH]c(C(=O)N3CCC(CO)(Cc4cccc(C(F)(F)F)c4)CC3)c(C)c2c1	?	20.6µM*	-10.2%	-0.7%	?
CCN(CC)S(=O)(=O)c1ccc(N2CCN(c3cccc(OC)c3)CC2)c([N+](=O)[O-])c1	-13.0	8.2µM*	-3.3%	?	13µM*
CC(NC(=O)c1ccco1)c1nc(-c2ccccc2)no1 (configuration not stated)	-4.8	-27.4%	25.0%	2.3%	-11.2%
Cc1ccc(Cn2c(C(C)NC(=O)c3ccccc3)nc3ccccc32)cc1 (configuration not stated)	/	6.51µM*	/	/	?
Cc1coc2c(C)c3oc(=O)c(CCC(=O)N[C@@H](C)C(=O)N[C@@H](Cc4ccccc4)C(=O)O)c(C)c3cc12	-1.8	-1.3%	2.8%	0.7%	11.7%
CCc1ccccc1NC(=O)N1CCc2ccccc21	-3.8	?	-3.7%	8.5%	23.1µM*
CCCN(Cc1ccccc1)C(=S)Nc1ccc(SC(F)F)cc1	-7.5	?	-13.2%	-2.7%	1.7%
COc1cccc(C(C(=O)NC2CCCC2)N(C(=O)c2ccco2)c2ccc(NC(C)=O)cc2)c1OC (configuration not stated)	-11.6	-29.6%	15.9%	0.0%	-20.0%
COc1cc2nc(CN(C)Cc3ccc(C(C)(C)C)cc3)[nH]c(=O)c2cc1OC	9.4	?	1.9%	9.4%	?
Cc1ccc(C)c(NS(=O)(=O)c2ccc3c4c(cccc24)C(=O)N3)c1	/	14.6µM*	/	/	?
C[C@@H]1CC=C[C@@H]2[C@H]1C(=O)N(Cc1ccccc1)[C@H]2c1cccc(C#Cc2ccccc2)c1	33.5	10.3µM*	-28.8%	?	29.1µM*
O=C(/C=C/c1ccccc1)NC(=S)Nc1ccc(N2CCOCC2)cc1	-21.6	-29.5%	7.94µM*	?	?
COc1ccc(NC(=O)CSc2nnc(Cc3cccs3)n2C)cc1	15.0	-15.6%	-12.2%	-8.1%	8.1%
Cc1ccnc(NC(=O)c2cccc(NC(=O)c3ccc(Cl)cc3)c2)c1	-8.3	20.6µM*	2.8%	6.4%	?
CCOC(=O)c1[nH]c2c(c1C)C(=O)CC(c1ccc(OCC)c(OC)c1)C2 (configuration not stated)	-27.0	?	?	?	-25.3%
CCOC(=O)C1=CCN(S(=O)(=O)c2ccc(C)cc2)C1c1ccccc1F (configuration not stated)	18.1	?	-3.5%	1.2%	?
Cc1cc(Br)cc2c1N(Cc1ccccc1OC(C)C)C(=O)C2=O	/	4.11µM*	/	/	20.6µM*
CCc1ccc2oc(=O)cc(CN3CCN(Cc4ccccc4)CC3)c2c1	9.4	20.6µM*	-11.6%	-2.1%	?
